What all share (assay): HT-SELEX; 20 mM HEPES pH 7, 140 mM KCl, 5 mM NaCl, 1 mM K2HPO4, 2 mM MgSO4, 100 uM EGTA, ZnSO4, 0.1% Tween20; room temperature, 1 h; high values mean tight binding
What all share (conditions): protein: ivt; tags: eGFP (N-terminal); dsDNA, one strand shown

One experiment has as its target ZNF721 full-length (Homo sapiens, UniProt Q8TF20-2 1-923). The gist of the method:
(§1)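 In HEPES/KCl low-stringency buffer with Tween20, a bead-immobilised tagged transcription factor (full-length or DNA-binding-domain fragment, from HEK293 lysate or cell-free extract) was incubated with a randomized 40-base DNA library for 1 h at room temperature. DNA retained after washing was heat-eluted, amplified by PCR over successive cycles and Illumina-sequenced, giving ~3 million 60 bp reads per sample. The reported binding signal, a relative k-mer count in those selected reads, rises with tighter binding.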

For the next experiment, the target named is ZNF721 DBD1 (Homo sapiens, UniProt Q8TF20-2 29-461). A digest of the protocol:
as §1

A further experiment concerns the target ZNF721 DBD2 (Homo sapiens, UniProt Q8TF20-2 395-923). The gist of the method: as §1

Sequence of ZNF721 DBD1 (Q8TF20 17-449): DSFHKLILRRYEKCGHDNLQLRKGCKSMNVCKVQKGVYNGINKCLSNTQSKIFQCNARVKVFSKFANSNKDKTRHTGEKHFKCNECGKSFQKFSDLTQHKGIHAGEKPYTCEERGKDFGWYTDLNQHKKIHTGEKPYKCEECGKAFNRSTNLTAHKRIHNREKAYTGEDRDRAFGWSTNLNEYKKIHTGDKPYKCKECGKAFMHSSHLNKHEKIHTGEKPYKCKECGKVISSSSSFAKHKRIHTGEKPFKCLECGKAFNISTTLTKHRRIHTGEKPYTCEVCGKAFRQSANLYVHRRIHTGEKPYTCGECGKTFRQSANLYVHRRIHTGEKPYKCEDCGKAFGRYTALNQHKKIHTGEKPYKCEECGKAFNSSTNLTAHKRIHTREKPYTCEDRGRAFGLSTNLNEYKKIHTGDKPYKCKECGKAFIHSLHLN
Sequence of ZNF721 DBD2 (Q8TF20 383-911): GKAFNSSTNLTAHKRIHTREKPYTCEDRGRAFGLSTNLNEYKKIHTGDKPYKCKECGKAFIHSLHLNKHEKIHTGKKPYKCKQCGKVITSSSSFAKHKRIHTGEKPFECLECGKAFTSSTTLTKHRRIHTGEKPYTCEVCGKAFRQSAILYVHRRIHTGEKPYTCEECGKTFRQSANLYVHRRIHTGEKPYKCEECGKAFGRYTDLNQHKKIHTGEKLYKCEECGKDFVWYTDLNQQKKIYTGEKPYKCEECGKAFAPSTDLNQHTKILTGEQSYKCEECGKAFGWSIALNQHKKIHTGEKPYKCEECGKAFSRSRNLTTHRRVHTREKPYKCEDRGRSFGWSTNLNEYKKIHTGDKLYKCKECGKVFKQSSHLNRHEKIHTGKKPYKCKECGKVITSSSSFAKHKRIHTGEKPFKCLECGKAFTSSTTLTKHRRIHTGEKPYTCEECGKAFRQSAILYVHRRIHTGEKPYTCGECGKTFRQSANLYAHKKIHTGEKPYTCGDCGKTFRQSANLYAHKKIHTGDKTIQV
Sequence of ZNF721 full-length (Q8TF20 other isoform, or with tags, fused parts or gaps): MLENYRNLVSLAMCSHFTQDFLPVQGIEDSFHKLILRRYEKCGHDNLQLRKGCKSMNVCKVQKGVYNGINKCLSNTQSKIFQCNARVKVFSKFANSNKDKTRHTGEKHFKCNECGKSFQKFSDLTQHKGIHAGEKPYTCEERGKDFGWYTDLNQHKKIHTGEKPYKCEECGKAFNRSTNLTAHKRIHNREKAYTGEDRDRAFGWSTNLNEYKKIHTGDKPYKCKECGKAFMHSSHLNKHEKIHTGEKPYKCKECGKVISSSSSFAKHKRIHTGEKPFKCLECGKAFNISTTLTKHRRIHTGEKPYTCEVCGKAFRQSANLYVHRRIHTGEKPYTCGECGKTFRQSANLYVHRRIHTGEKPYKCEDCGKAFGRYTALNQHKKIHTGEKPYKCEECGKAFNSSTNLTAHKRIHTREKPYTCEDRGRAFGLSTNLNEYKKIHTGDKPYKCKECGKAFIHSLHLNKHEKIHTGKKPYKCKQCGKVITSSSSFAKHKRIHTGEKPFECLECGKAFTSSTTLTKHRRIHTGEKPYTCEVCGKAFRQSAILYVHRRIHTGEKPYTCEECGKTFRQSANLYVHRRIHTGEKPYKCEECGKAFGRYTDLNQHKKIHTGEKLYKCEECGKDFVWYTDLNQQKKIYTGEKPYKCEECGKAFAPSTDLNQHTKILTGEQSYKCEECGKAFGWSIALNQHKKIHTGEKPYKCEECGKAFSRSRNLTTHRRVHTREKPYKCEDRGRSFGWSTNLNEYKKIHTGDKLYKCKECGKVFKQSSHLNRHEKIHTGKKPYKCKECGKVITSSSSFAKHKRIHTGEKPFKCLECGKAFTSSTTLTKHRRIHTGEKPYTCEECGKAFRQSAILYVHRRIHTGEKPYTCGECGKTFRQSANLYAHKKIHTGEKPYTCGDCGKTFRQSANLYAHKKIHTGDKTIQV

CCCCCCATCC: the binding signal with ZNF721 full-length is 0.15 relative 10-mer count; with ZNF721 DBD1 it was 0.00509 relative 10-mer count; with ZNF721 DBD2, 0.00419 relative 10-mer count.

In the case of CAACCACCCC, the binding signal in the experiment with ZNF721 full-length was 0.13 relative 10-mer count; with ZNF721 DBD1, 0.00486 relative 10-mer count; in the experiment with ZNF721 DBD2, 0.00252 relative 10-mer count.

For CCCCCCGACC, the binding signal stood at 0.147 relative 10-mer count with ZNF721 full-length, 0.00482 relative 10-mer count with ZNF721 DBD1 and 0.00288 relative 10-mer count with ZNF721 DBD2.

Consider CCCATCCACC, for which the binding signal with ZNF721 full-length amounted to 0.103 relative 10-mer count; with ZNF721 DBD1, 0.00569 relative 10-mer count; with ZNF721 DBD2, 0.00827 relative 10-mer count.

Turning to ACCCACACCC, the values for the binding signal in the experiment with ZNF721 full-length, with ZNF721 DBD1 and in the experiment with ZNF721 DBD2 were 0.108 relative 10-mer count, 0.00527 relative 10-mer count and 0.00527 relative 10-mer count, respectively.

For CCGCCCCCCA, the binding signal with ZNF721 full-length amounted to 0.141 relative 10-mer count; with ZNF721 DBD1 it was 0.0066 relative 10-mer count; with ZNF721 DBD2, 0.00252 relative 10-mer count.

For ACCAAAAAAA, the binding signal in the experiment with ZNF721 full-length stood at 0.128 relative 10-mer count; in the experiment with ZNF721 DBD1, 0.00904 relative 10-mer count; with ZNF721 DBD2, 0.0723 relative 10-mer count.

Regarding ACCCCACCCC, the binding signal came out at 0.277 relative 10-mer count in the experiment with ZNF721 full-length, 0.0101 relative 10-mer count in the experiment with ZNF721 DBD1 and 0.00324 relative 10-mer count in the experiment with ZNF721 DBD2.

For the sequence CCCCAACCCC, the binding signal came to 0.283 relative 10-mer count in the experiment with ZNF721 full-length, 0.0104 relative 10-mer count with ZNF721 DBD1 and 0.00288 relative 10-mer count in the experiment with ZNF721 DBD2.

For the sequence CCCCCCTCCC, the binding signal in the experiment with ZNF721 full-length stood at 0.304 relative 10-mer count; with ZNF721 DBD1, 0.0139 relative 10-mer count; with ZNF721 DBD2, 0.00372 relative 10-mer count.

Regarding CTGCCCACCC, the binding signal was found to be 0.102 relative 10-mer count with ZNF721 full-length, 0.00394 relative 10-mer count with ZNF721 DBD1 and 0.00216 relative 10-mer count with ZNF721 DBD2.

Turning to ACCCACCCAC, the binding signal turned out to be 0.196 relative 10-mer count with ZNF721 full-length, 0.00922 relative 10-mer count with ZNF721 DBD1 and 0.00887 relative 10-mer count with ZNF721 DBD2.

For the sequence CCCCCCCCAA, the figures for the binding signal with ZNF721 full-length, in the experiment with ZNF721 DBD1 and with ZNF721 DBD2 were 0.109 relative 10-mer count, 0.00316 relative 10-mer count and 0.00288 relative 10-mer count, respectively.

As to ACCCCCACCG, the binding signal was 0.102 relative 10-mer count with ZNF721 full-length, 0.00367 relative 10-mer count in the experiment with ZNF721 DBD1 and 0.00336 relative 10-mer count with ZNF721 DBD2.

Regarding ACCCCACCCA, the results for the binding signal with ZNF721 full-length, with ZNF721 DBD1 and in the experiment with ZNF721 DBD2 were 0.173 relative 10-mer count, 0.00583 relative 10-mer count and 0.00419 relative 10-mer count, respectively.

Take CCCCACTCCC: the figures for the binding signal with ZNF721 full-length, in the experiment with ZNF721 DBD1 and with ZNF721 DBD2 were 0.157 relative 10-mer count, 0.00688 relative 10-mer count and 0.00216 relative 10-mer count, respectively.

AGGGTGGGTG: the binding signal was determined as 0.158 relative 10-mer count in the experiment with ZNF721 full-length, 0.0094 relative 10-mer count in the experiment with ZNF721 DBD1 and 0.00515 relative 10-mer count with ZNF721 DBD2.

For CATCCCCCCC, the values for the binding signal in the experiment with ZNF721 full-length, with ZNF721 DBD1 and in the experiment with ZNF721 DBD2 were 0.123 relative 10-mer count, 0.00463 relative 10-mer count and 0.00635 relative 10-mer count, respectively.

For the sequence AGGGCGGGGG, the binding signal was 0.14 relative 10-mer count with ZNF721 full-length, 0.0056 relative 10-mer count with ZNF721 DBD1 and 0.00276 relative 10-mer count with ZNF721 DBD2.

As to AAAAGCAGTC, the binding signal in the experiment with ZNF721 full-length stood at 0.111 relative 10-mer count; in the experiment with ZNF721 DBD1 it was 0.00225 relative 10-mer count; with ZNF721 DBD2, 0.105 relative 10-mer count.

AAACAAGCAG: the binding signal with ZNF721 full-length is 0.212 relative 10-mer count; with ZNF721 DBD1, 0.00908 relative 10-mer count; with ZNF721 DBD2, 0.149 relative 10-mer count.

CCACCCCCAA: the figures for the binding signal with ZNF721 full-length, with ZNF721 DBD1 and with ZNF721 DBD2 were 0.118 relative 10-mer count, 0.00546 relative 10-mer count and 0.00491 relative 10-mer count, respectively.

ACCGCCACCC: the binding signal in the experiment with ZNF721 full-length came to 0.111 relative 10-mer count; with ZNF721 DBD1, 0.00335 relative 10-mer count; in the experiment with ZNF721 DBD2, 0.00192 relative 10-mer count.

As for AAAAAAGAGT, the binding signal in the experiment with ZNF721 full-length worked out at 0.101 relative 10-mer count; with ZNF721 DBD1 it was 0.00665 relative 10-mer count; with ZNF721 DBD2, 0.0674 relative 10-mer count.

Consider CCGCACCCCC, for which the binding signal with ZNF721 full-length came out at 0.152 relative 10-mer count; in the experiment with ZNF721 DBD1, 0.00569 relative 10-mer count; with ZNF721 DBD2, 0.00156 relative 10-mer count.

As for CCACCCCTCC, the binding signal was 0.209 relative 10-mer count with ZNF721 full-length, 0.0108 relative 10-mer count in the experiment with ZNF721 DBD1 and 0.00491 relative 10-mer count with ZNF721 DBD2.

For CCCCGCCCAC, the results for the binding signal with ZNF721 full-length, in the experiment with ZNF721 DBD1 and in the experiment with ZNF721 DBD2 were 0.202 relative 10-mer count, 0.00771 relative 10-mer count and 0.00407 relative 10-mer count, respectively.

As to CACCCCCACC, the binding signal with ZNF721 full-length was 0.308 relative 10-mer count; in the experiment with ZNF721 DBD1, 0.0129 relative 10-mer count; with ZNF721 DBD2 it was 0.0102 relative 10-mer count.

For GGGTGGGTGA, the values for the binding signal with ZNF721 full-length, with ZNF721 DBD1 and in the experiment with ZNF721 DBD2 were 0.104 relative 10-mer count, 0.00505 relative 10-mer count and 0.0012 relative 10-mer count, respectively.

With CTCCCACCAC, the binding signal was 0.11 relative 10-mer count in the experiment with ZNF721 full-length, 0.00752 relative 10-mer count with ZNF721 DBD1 and 0.00599 relative 10-mer count in the experiment with ZNF721 DBD2.

For CCACCCCCGC, the binding signal worked out at 0.203 relative 10-mer count with ZNF721 full-length, 0.0072 relative 10-mer count with ZNF721 DBD1 and 0.00264 relative 10-mer count in the experiment with ZNF721 DBD2.

As for CACCAACCCC, the values for the binding signal in the experiment with ZNF721 full-length, with ZNF721 DBD1 and in the experiment with ZNF721 DBD2 were 0.123 relative 10-mer count, 0.00404 relative 10-mer count and 0.00407 relative 10-mer count, respectively.

Take CCCCCCACCC: the values for the binding signal with ZNF721 full-length, with ZNF721 DBD1 and with ZNF721 DBD2 were 0.415 relative 10-mer count, 0.0187 relative 10-mer count and 0.0036 relative 10-mer count, respectively.

AGGGGGGGTG: the binding signal with ZNF721 full-length stood at 0.108 relative 10-mer count; with ZNF721 DBD1 it was 0.00422 relative 10-mer count; with ZNF721 DBD2 it was 0.00252 relative 10-mer count.

Turning to AAGCAGCGTA, the figures for the binding signal with ZNF721 full-length, with ZNF721 DBD1 and in the experiment with ZNF721 DBD2 were 0.162 relative 10-mer count, 0.00124 relative 10-mer count and 0.201 relative 10-mer count, respectively.

Turning to ATGGGTGGGG, the binding signal is 0.109 relative 10-mer count with ZNF721 full-length, 0.00427 relative 10-mer count with ZNF721 DBD1 and 0.00372 relative 10-mer count with ZNF721 DBD2.

With CAACCCCCCC, the binding signal in the experiment with ZNF721 full-length amounted to 0.131 relative 10-mer count; with ZNF721 DBD1 it was 0.00431 relative 10-mer count; with ZNF721 DBD2 it was 0.00252 relative 10-mer count.

The record behind these values is article PMC13541613, “GHT-SELEX demonstrates unexpectedly high intrinsic sequence specificity and complex DNA binding of many human transcription factors”.
